Source: PubChem BioAssay (several laboratories)
An excerpt weighted towards active compounds, which were near 4.1% of everything screened.
Mdm2-MdmX inh: inhibitors of human Mdm2-MdmX association, primary screen, cell-based, luminescence, split luciferase, SaOS-2, uHTS; Protein Mdm4 (Homo sapiens) + E3 ubiquitin-protein ligase Mdm2 (Homo sapiens), …; SaOS-2 split-luciferase Mdm2/MdmX complementation; inhibition, % at 8 µM; 330,000 tested, 3% active;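 active = inhibition of at least 50% at 8 µM in the primary screen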
Target sequence (O15151 whole entry, looked up): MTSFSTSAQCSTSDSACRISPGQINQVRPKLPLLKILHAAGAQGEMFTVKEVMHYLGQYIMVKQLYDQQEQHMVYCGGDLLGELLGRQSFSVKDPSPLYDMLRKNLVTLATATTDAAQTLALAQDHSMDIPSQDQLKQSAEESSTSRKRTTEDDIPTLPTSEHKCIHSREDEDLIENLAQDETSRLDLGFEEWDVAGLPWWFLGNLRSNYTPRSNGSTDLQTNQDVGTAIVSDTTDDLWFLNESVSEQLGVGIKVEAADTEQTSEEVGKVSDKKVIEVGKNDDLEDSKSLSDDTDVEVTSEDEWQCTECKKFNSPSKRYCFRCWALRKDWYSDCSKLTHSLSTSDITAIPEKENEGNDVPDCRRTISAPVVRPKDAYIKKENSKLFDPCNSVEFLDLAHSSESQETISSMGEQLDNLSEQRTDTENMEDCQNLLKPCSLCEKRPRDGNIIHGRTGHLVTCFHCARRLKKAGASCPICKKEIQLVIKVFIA
Target sequence (Q00987 whole entry, looked up): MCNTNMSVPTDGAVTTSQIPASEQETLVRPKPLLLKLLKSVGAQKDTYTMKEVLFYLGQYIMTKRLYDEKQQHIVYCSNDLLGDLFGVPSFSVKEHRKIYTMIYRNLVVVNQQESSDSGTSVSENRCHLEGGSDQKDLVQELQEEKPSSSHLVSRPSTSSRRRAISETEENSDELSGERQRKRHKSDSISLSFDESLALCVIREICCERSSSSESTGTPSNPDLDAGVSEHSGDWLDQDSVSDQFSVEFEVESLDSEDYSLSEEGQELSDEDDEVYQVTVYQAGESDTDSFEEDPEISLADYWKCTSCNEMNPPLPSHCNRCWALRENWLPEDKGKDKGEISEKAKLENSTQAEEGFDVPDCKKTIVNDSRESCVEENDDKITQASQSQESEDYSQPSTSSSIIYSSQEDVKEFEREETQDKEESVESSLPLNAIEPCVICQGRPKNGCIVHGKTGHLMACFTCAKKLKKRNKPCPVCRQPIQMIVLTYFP
CSC inhib: cancer stem cell viability inhibitors, primary screen, luminescence; AID 2717, 2010; inhibition, % at 7.5 µM; 300,000 tested, 1.1% active; cancer stem cell-like cells viability; in the data active = inhibition above about 75%; inconclusive = no clear call, values can overlap the other calls; tested in HMLE shEcad cells
A1 inh: caspase 3/7 activation in MEF A1-2A-BIM cells, primary screen, A1 inhibitor project, cell-based, luminescence, HTS; AID 2462, 2010; 330,000 tested, 0.066% active; Caspase-Glo 3/7 luminescence, 3 h; percent of clofoctol response, vehicle zero; caspase activation, % (test concentration not listed);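 active = over half of replicate activation scores above 10%, or exactly half above 10 with the replicate mean above 10; inconclusive = replicate mean below 10 yet half the replicates above 10; inactive = over half of replicates below 10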
aSyn 5UTR inh: MLPCN primary screen, SNCA 5' untranslated region | 300,000 tested, 0.82% active | alpha-synuclein 5'UTR reporter, inhibitor activity | inhibition, % (tested at 7.5 µM); in the data active = inhibition above about 60%; inconclusive = no clear call, values can overlap the other calls;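 also: H4 neuroglioblastoma cells stably carrying SNCA 5'UTR luciferase fusion; 0% = DMSO wells and 100% = positive control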
Beta cell apopt: inhibitors of cytokine-induced beta cell apoptosis, primary screen, luminescence. INS-1E cytokine-induced death, ATP luminescence, 48 h; percent of positive-control rescue, neutral wells zero. protection from apoptosis, % (no concentration beside the values). 300,000 tested, 0.8% active. AID 435005, 2010;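 active = Every replicate reaches about 75%, or at least half do and their mean reaches it too, limit read from the data; inconclusive = At least half of replicates reach the limit but their mean does not; inactive = Under half of replicates reach the limit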;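 also: 0% = cytokine-treated negative control wells and 100% = positive control rescue; higher means more ATP so stronger rescue from cytokine killing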
Mdm2 MdmX conf: Mdm2-MdmX complex disruptors, retested hits, confirmation, luminescence, single concentration. shares compounds with Mdm2-MdmX inh. Mdm2-MdmX binding, luminescent assay. inhibition, % at 8 µM. 10,000 tested, 55% active; in the data active = inhibition above about 40%
Full FLuc ctr: full-length luciferase signal inhibition, confirmation, counter-screen for Mdm2/MdmX interaction inhibitor project, cell-based, single concentration, SaOS-2; shares compounds with Mdm2-MdmX inh; SaOS-2 full-length luciferase counterscreen, luminescence; inhibition, % at 8 µM; 6,200 tested, 77% active; AID 504607, 2011;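 active = mean inhibition at 8 µM reaching about 37%, which flags the compound as non-specific, limit read from the data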;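 also: p53-null SaOS-2 cells with luciferase driven by a doxycycline-inducible promoter; compound on cells about two nights before reading with doxycycline added after day one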
Active calls of the source: *; ? = inconclusive; . = no result given.

SMILES | Mdm2-MdmX inh | CSC inhib | A1 inh | aSyn 5UTR inh | Beta cell apopt | Mdm2 MdmX conf | Full FLuc ctr
CCCCn1c(O)c(N=NC(=O)c2ccncc2)c2cc(Br)ccc21 | 64.0* | 51.3 | 0.3 | 2.9 | 10.4 | 40.2* | 63.3*
CCCC[C@@H](CNC)NC[C@H](Cc1ccc(O)cc1)NCCc1ccc(OCC)cc1 | 97.5* | 29.3 | -0.1 | -33.9 | 8.9 | 52.0* | 73.5*
CC(=O)Nc1ccc(S(=O)(=O)N2CCC3(CC2)CC(=O)c2ccccc2O3)cc1 | 11.6 | -9.7 | 0.3 | 4.6 | . | . | .
CCN1C(=O)[C@H]2[C@@H](c3ccc(-c4cccc(Cl)c4)cc3)N[C@@](CC(C)C)(C(=O)OC)[C@H]2C1=O | 52.2* | . | 0.1 | . | 10.4 | 22.1 | .
CCN(Cc1ccncc1)C(=O)c1ccc(C)c(S(=O)(=O)N2CCCCC2)c1 | 2.1 | 10.5 | 0.8 | . | 1.0 | . | .
Cn1nnnc1Sc1ncnc2scc(-c3cccc(Br)c3)c12 | 95.7* | 88.7* | -0.4 | . | -13.3 | 100.2* | 48.8*
Cc1ccc(Cl)cc1N1CCN(C(=O)c2noc(C(C)C)c2[N+](=O)[O-])CC1 | 68.4* | 7.6 | 2.3 | -24.4 | -2.9 | 63.8* | 37.3*
CCOC(=O)c1cccc(NC(=O)CC2Oc3ccccc3NC2=O)c1 (stereo not given) | 4.5 | -24.1 | 0.7 | 5.9 | -0.5 | . | .
CN1/C(=C/C(=O)c2nc(S(C)(=O)=O)ncc2Cl)C(C)(C)c2ccccc21 | 100.3* | 111.1* | 0.2 | ? | 60.8 | 100.1* | 51.8*
Cc1cccc(NC(=O)Cc2nc(-c3c[nH]c(C(=O)N4CCCC4)c3)cs2)c1 | 34.8 | . | . | . | . | . | .
Oc1c(CN2CCN(c3ccccn3)CC2)cc(Cl)c2cccnc12 | 71.7* | ? | -0.1 | 92.4* | 108.8* | 71.1* | 28.0
COc1cccc(-c2nc(NCc3ccccc3)c3ccccc3n2)c1O | 55.7* | 11.1 | -0.3 | 35.6 | 6.1 | 16.4 | .
Cc1nn(Cc2ccc(Cl)c(Cl)c2)c(C)c1NC(=O)c1sc2ccccc2c1Cl | 52.7* | -14.0 | -0.1 | 15.9 | -2.6 | 13.6 | .
CC1CN(C(=O)CCC(=O)N2CCN(c3cccc(C(F)(F)F)c3)CC2)c2ccccc2O1 (stereo not given) | 25.3 | 21.3 | 1.2 | -1.4 | 9.0 | . | .
CNC(=O)c1c(NC(=O)C2=COCCO2)sc2c1CCN(C(=O)OC)C2 | 17.6 | -10.4 | -0.2 | 0.0 | . | . | .
COCCCNc1nc(N)c([N+](=O)[O-])c(NCc2ccccc2)n1 | 25.9 | -5.8 | 0.4 | ? | -7.4 | . | .
O=C(NC(=C(Cl)Cl)S(=O)(=O)c1ccc(Cl)cc1)c1ccccc1 | 61.7* | 68.7 | 1.6 | -42.7 | 8.0 | 57.8* | 13.1
CC(=O)Nc1ccc(S(=O)(=O)N(C)c2ccccc2)cc1 | -22.9 | 25.9 | -0.2 | 17.3 | 3.5 | . | .
CCOc1c(Br)cc(CNc2ccc3c(c2)OCCO3)cc1OC | 71.1* | -0.3 | -0.7 | 96.8* | 16.9 | 58.1* | 57.4*
CC(C)c1ccc(S(=O)(=O)c2nnn3c2nc(N2CCCCC2)c2ccccc23)cc1 | 5.7 | 22.1 | 1.1 | 25.9 | -3.1 | . | .
Cc1ccc(-c2nn(-c3ccccc3)cc2CSC(=N)N)cc1 | 52.0* | 33.6 | 1.2 | 119.5* | 18.5 | 5.7 | .
COc1cc(CNCCc2ccccc2)cc(Cl)c1OCc1ccccc1 | 77.9* | ? | 0.7 | 7.0 | 14.5 | 37.9 | .
Cc1ccc(C)c(OCc2nnc(NC(=O)c3ccc4c(c3)OCO4)s2)c1 | 68.5* | -4.5 | -0.4 | 6.6 | 0.2 | 28.0 | .
COC(=O)c1ccccc1NC(=O)CN1CCC(C(=O)c2ccc3c(c2)OCCO3)CC1 | 62.2* | 0.9 | -0.3 | 16.6 | -2.3 | 59.6* | 98.9*
CC(=O)N1N=C(c2cccc(Cl)c2)OC1c1cccc([N+](=O)[O-])c1 (stereo not given) | 65.4* | 5.9 | 0.9 | 5.8 | 4.9 | -14.7 | .
SMILES | Mdm2-MdmX inh | CSC inhib | A1 inh | aSyn 5UTR inh | Beta cell apopt | Mdm2 MdmX conf | Full FLuc ctr
O=C(N/N=C/c1ccc([N+](=O)[O-])cc1)c1cccc2cc[nH]c12 | 22.6 | 10.0 | -2.4 | 14.1 | 2.7 | . | .
CC(=O)c1ccc(Nc2nc3ccccc3nc2NS(=O)(=O)c2cccs2)cc1 | 59.7* | 35.4 | 1.0 | -10.4 | 32.9 | 27.9 | .
Cc1ccc(NC(=O)CCC(=O)N/N=C/c2ccccc2O)cc1 | 41.1 | 7.1 | -0.5 | 15.6 | 68.4 | . | .
CC(C)COC(=O)N1C[C@H](O)C[C@H]1C(=O)Nc1ccc(Cl)cc1 | 5.8 | -6.3 | 0.0 | -5.9 | -5.4 | . | .
COc1ccccc1NC(=O)CSc1nc2n[nH]c(C)c2c(=N)n1-c1ccccc1Cl | 67.6* | 16.8 | -0.4 | -21.9 | . | 41.3* | 70.5*
C=C(C)COc1ccc(-c2[nH]ncc2-c2ccccc2)c(O)c1 | 6.8 | -13.1 | 0.3 | -16.8 | 0.4 | . | .
C/C(=C/CCC(C)(O)C1CC[C@@]2(C)[C@@H]3CC=C4[C@@H](CC[C@H](O[C@H]5O[C@@H](CO)[C@H](O)[C@@H](O)[C@@H]5O)C4(C)C)[C@]3(C)C(=O)C[C@]12C)CO[C@@H]1O[C@H](CO)[C@@H](O)[C@H](O)[C@H]1O (stereo not given in full) | -7.1 | . | 1.4 | . | -5.2 | . | .
COc1ccc(C)cc1NS(=O)(=O)c1ccc(-c2cnc(C3CC3)o2)cc1 | 82.6* | . | . | 102.2* | . | 52.0* | 111.4*
COc1cc2c3nc4n(c(=O)c3n(CC(=O)NCC3CCCO3)c2cc1OC)CCS4 (stereo not given) | 22.4 | 5.2 | 0.1 | 10.5 | -11.4 | . | .
FC(F)(F)c1cccc(NC(=S)NCc2ccc(Cl)cc2)c1 | 82.9* | 59.5 | -0.2 | 3.8 | 18.1 | 22.5 | .
COc1ccc(Cl)cc1NC(=O)COc1ccc(S(=O)(=O)N2CCOCC2)cc1C | 68.3* | -4.7 | -0.2 | -41.9 | 4.4 | 18.4 | .
Cc1nn(Cc2c(Cl)cccc2Cl)c(C)c1NC(=O)c1cn(-c2ccccc2)nc1-c1ccccc1 | 97.9* | 165.4* | 12.8* | 122.3* | 106.4* | 99.2* | 37.3*
CN(C)CCn1c(SCc2ccccc2C#N)nc2c(sc3ccccc32)c1=O | 11.1 | . | 0.3 | -53.1 | . | . | .
CC(C)[n+]1ccn(C2=C([O-])c3ccccc3C(=O)/C2=N\S(=O)(=O)c2ccccc2)c1 | 31.7 | 4.2 | 0.5 | 32.3 | 54.1 | . | .
O=c1cc(O)c2sc(Nc3ccc(F)c(Cl)c3)nc2[nH]1 | 60.2* | . | 0.0 | -5.3 | -1.8 | 45.4* | 63.5*
CCCS(=O)(=O)c1c(S(=O)(=O)CCC)c2c(C)cccn2c1C(N)=O | -7.9 | -12.5 | -0.2 | 2.5 | -8.8 | . | .
CCC(c1nnnn1C1CCCC1)N1CCN(c2cccc(OC)c2)CC1 (stereo not given) | -0.5 | 0.9 | -0.6 | 18.3 | . | . | .
